Reference: PubChem BioAssay (NCI)
About 79,000 compounds went through this panel and 15% of them were active in at least one assay; those are over-represented in the sample as a whole. Cut-off read from the data, not from the text of the source: active = growth inhibition above about 70%; inactive = the rest.

Assays:
[1] = NCI Yeast Anticancer Drug Screen. Data for the rad50 strain (AID 155);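 note: 0% = growth of vehicle-only cultures of the same strain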; settings: S. cerevisiae rad50 strain growth inhibition; at 50.0 µM; hits give high values
How it was run: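 Relative growth inhibition (compound vs vehicle) was measured in yeast with a defined repair-gene alteration.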

[2] = NCI Yeast Anticancer Drug Screen. Data for the mec2-1 strain (AID 157); settings: S. cerevisiae mec2-1 strain, at 50.0 µM, hits give high values
How it was run: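 Strain: mec2-1 (DNA repair/cell cycle alteration). Compound exposure, then growth measured; inhibition expressed relative to vehicle.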

[3] = NCI Yeast Anticancer Drug Screen. Data for the sgs1 mgt1 strain (AID 161);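 note: 0% = growth of cultures given vehicle only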; settings: S. cerevisiae sgs1 mgt1 strain, at 50.0 µM, hits give high values
How it was run: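 Genetically altered yeast, compound exposure, growth inhibition relative to vehicle.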

[4] = NCI Yeast Anticancer Drug Screen. Data for the cln2 rad14 strain (AID 165);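 note: 0% = growth equal to vehicle treated cultures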; settings: S. cerevisiae cln2 rad14 strain, at 50.0 µM, hits give high values
How it was run: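 Compounds are applied to the cln2 rad14 yeast strain, and growth is then compared with that of vehicle-treated cultures to give inhibition.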

[5] = NCI Yeast Anticancer Drug Screen. Data for the bub3 strain (AID 167); settings: S. cerevisiae bub3 mutant strain, at 50.0 µM, hits give high values
How it was run: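 Screening used yeast with an engineered genetic alteration affecting cell cycle control. Compound-exposed cultures were compared with vehicle cultures, and reduced growth was taken as inhibition.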

[6] = NCI Yeast Anticancer Drug Screen. Data for the mlh1 rad18 strain (AID 175); settings: S. cerevisiae mlh1 rad18 strain growth inhibition; at 50.0 µM; hits give high values
How it was run: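 Read-out is yeast growth inhibition, calculated against vehicle-only controls. The compound was applied to a strain engineered with DNA damage repair alterations.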

Measured: growth inhibition

CCCCOC(=O)c1ccc(C(C)C)cc1
inactive: [1] 8.85% | [2] 6.85% | [3] 8.65% | [4] -19.4% | [5] 7.55% | [6] 4.35%

O=c1[nH]c(O)c(/C=C2/C=Nc3ccccc32)[nH]1
inactive: [1] 0.45% | [2] -5.85% | [3] -8.35% | [4] -15.2% | [5] 4.1% | [6] 0.6%

O=C1C=C(Nc2ccc([N+](=O)[O-])cc2)c2ccccc2C1=O
inactive: [1] 18.4% | [2] -10.9% | [3] -1.3% | [4] 4.65% | [5] -12.9% | [6] -8.8%

Cc1cc(=O)cc(C)n1-c1ccccc1
inactive: [1] 11.9% | [2] -5.75% | [3] -15.4% | [4] 0.25% | [5] 12.1% | [6] 19.2%

CCCC[P+](c1ccccc1)(c1ccccc1)c1ccccc1
inactive: [1] 45.5% | [2] 40% | [3] 48.4% | [4] 37.2% | [5] 33.1% | [6] 65.2%

COS(=O)(=O)c1ccc(Br)cc1
inactive: [1] -6% | [2] -23.4% | [3] -17.3% | [4] -60.8% | [5] 0.6% | [6] -26.2%

CCOc1ccc(Br)cc1/C=N\N=C\c1cc(Br)ccc1OCC
inactive: [1] -9.15% | [2] -29.2% | [3] -1.65% | [4] 13.3% | [5] 4.25% | [6] -10.3%

CC(=O)OCC(=O)[C@@]1(O)CC[C@H]2[C@@H]3CC[C@@H]4C[C@H](O)CC[C@]4(C)[C@H]3C(=O)C[C@@]21C
inactive: [1] 19.7% | [2] 7.15% | [3] 25.4% | [4] 7.75% | [5] -2.85% | [6] 20.6%

O=C(O)[C@@H]1[C@H]2C[C@H]3c4[nH]c5ccccc5c4CCN3C[C@@H]2CC[C@@H]1O
inactive: [1] -10.3% | [2] -27% | [3] 9.45% | [4] 6.5% | [5] -20.6% | [6] -19.9%

c1csc(-c2cc(-c3cc(-c4cccs4)[nH]n3)n[nH]2)c1
inactive: [1] 9.4% | [2] -11.2% | [3] 6.35% | [4] -2.7% | [5] -3.05% | [6] 2.6%

CCCC(=O)Nc1ccc2c(c1)CN1C(=O)c3ccccc3C1=N2
inactive: [1] -11.7% | [2] 1.8% | [3] 7.75% | [4] 5.15% | [5] -1.65% | [6] -7.15%

CCCCCCCCCCC(C)Br (stereo not drawn)
inactive: [1] 19.9% | [2] -12.1% | [3] 10.3% | [4] 1.3% | [5] 28.6% | [6] 1.75%

COc1ccccc1C1OC2=Nc3cc(C)c(C)cc3NC2C1=O (stereo not drawn)
inactive: [1] 11.1% | [2] -9.95% | [3] -1.95% | [4] -9.25% | [5] -21.1% | [6] 5.95%

CC1(C)/C(=C\CO)C2CCC1C2 (stereo not drawn)
inactive: [1] 12.7% | [2] 0.05% | [3] 1.95% | [4] -4.95% | [5] -2.65% | [6] 3.7%

CC(=O)OC1CC2C(C)(C)OC3CC(=O)OCC32C2CCC3(C)C(=CCC3c3ccoc3)C12C (stereo not drawn)
inactive: [1] 6.45% | [2] -5.7% | [3] -26.6% | [4] 17.8% | [5] -10.3% | [6] 1.1%

O=S(=O)(O)c1cc(O)c2c(N=Cc3ccccc3O)c(S(=O)(=O)O)ccc2c1
inactive: [1] 5.15% | [2] -9.6% | [3] 6.55% | [4] -2.45% | [5] 17% | [6] 8.3%

CCCCC1C(=O)N(c2ccccc2)N(c2ccccc2)C1=O
inactive: [1] -5.2% | [2] -10.6% | [3] -2.65% | [4] -5.75% | [5] -4.2% | [6] -19.1%

CC(C)OC(C(=O)O)c1ccccc1 (stereo not drawn)
inactive: [1] -18.2% | [2] 2.2% | [3] -3.65% | [4] 11.8% | [5] 1.05% | [6] 0%

CC(=O)c1ccc(N=C(C#N)C2=C(O)c3ccccc3C2=O)cc1
inactive: [1] 15.7% | [2] -12.4% | [3] 25.8% | [4] 14.2% | [5] 10.9% | [6] 13.3%

O=c1[nH]cc(Cl)cc1O
inactive: [1] -0.15% | [2] -3.3% | [3] -1.35% | [4] -40.9% | [5] 13.2% | [6] 4.9%

O=C1NC(=O)C2C(=O)NC(=O)C1C21CCc2ccccc21 (stereo not drawn)
inactive: [1] -8.5% | [2] -16.6% | [3] -23.5% | [4] -4.25% | [5] -41.9% | [6] -7.45%

CCOC(=O)C(O)C(O)C(=O)OCC (stereo not drawn)
inactive: [1] 21.4% | [2] -15.8% | [3] -29.3% | [4] -16.7% | [5] -2.85% | [6] 7.85%

CCOc1ccc2[nH]c(=S)sc2c1
inactive: [1] 35.5% | [2] 12.9% | [3] 29.9% | [4] 15.5% | [5] -1.5% | [6] 21.4%

CN(C)c1ccc(S(=O)(=O)O)cc1
inactive: [1] 1.3% | [2] -3.65% | [3] 6.65% | [4] 10% | [5] 2.55% | [6] 21.9%

Cc1cc2nc(CC(=O)c3cccc([N+](=O)[O-])c3)c(=O)[nH]c2cc1C
inactive: [1] 22.2% | [2] 10.9% | [3] 7.1% | [4] 20.5% | [5] -6.15% | [6] 39.5%

O=c1cc2oc3cc(O)c(O)cc3c(-c3ccccc3O)c-2cc1O
inactive: [1] 26.1% | [2] 2.25% | [3] 44.9% | [4] 32.3% | [5] 41% | [6] 26.4%

Cc1ccc(Cl)cc1N1C(=O)CC(Sc2ccccc2N)C1=O (stereo not drawn)
inactive: [1] 21.9% | [2] -2.8% | [3] 28.4% | [4] 8.65% | [5] 30.8% | [6] 20.2%

C=CCNc1ccccc1
inactive: [1] 31.2% | [2] 4.35% | [3] 7.55% | [4] -36.6% | [5] 17.6% | [6] 13.7%

CCOC(=O)CSc1c([N+](=O)[O-])ncn1C
inactive: [1] 4.9% | [2] 0.5% | [3] 8.75% | [4] 17.3% | [5] 8.75% | [6] -10.4%

O=[N+]([O-])c1cccc2nsnc12
inactive: [1] 63.5% | [2] 30.6% | [3] 53.8% | [4] 16.6% | [5] -8.15% | [6] 43.6%

O=C(O)c1ccc(S(=O)(=O)O)cc1
inactive: [1] 8.55% | [2] 11.8% | [3] 0.45% | [4] -12.4% | [5] 18.5% | [6] 12.5%

CCN(CC)CCNc1ccc(CO)c2sc3ccccc3c(=O)c12
inactive: [1] -16.1% | [2] -28.1% | [3] -10.8% | [4] 2.6% | [5] -24.1% | [6] -14.4%

O=C(CC(=O)c1ccccc1O)c1ccccc1
inactive: [1] 31.4% | [2] 43.1% | [3] 34.4% | [4] 40.5% | [5] 62.6% | [6] 39.9%

CC(=O)OCCC(C)CCC=C(C)C (stereo not drawn)
inactive: [1] 14.7% | [2] 19.1% | [3] -19.9% | [4] -18.1% | [5] -16.9% | [6] 2.4%

CN(C)c1ccc(CNC(C(=O)c2ccccc2)c2ccccc2)cc1 (stereo not drawn)
inactive: [1] -31% | [2] -5.35% | [3] -15.6% | [4] -17.4% | [5] 8.3% | [6] -20.9%

CC(C)(O)C#CC#CC(C)(C)O
inactive: [1] 30.9% | [2] 4.2% | [3] 5.4% | [4] 3.8% | [5] -41% | [6] -0.55%

COC(=O)c1ccc(C(C)C)cc1
inactive: [1] 2.95% | [2] 11.8% | [3] -1.35% | [4] 16.1% | [5] 0.3% | [6] 4.05%

CC1(C)N=C(N)N=C(N)N1c1cccc(Br)c1
inactive: [1] -14.3% | [2] -14.4% | [3] -13.1% | [4] 7.15% | [5] -0.95% | [6] 2.3%

Oc1ccccc1-c1nnco1
inactive: [1] -1.9% | [2] -13.8% | [3] 0.35% | [4] 4.35% | [5] -2.15% | [6] -8.7%

CC(=O)C1CCCCC1
inactive: [1] 26.7% | [2] 11.2% | [3] 4.5% | [4] 11.7% | [5] 1.2% | [6] 16.8%

CCCCNC1(C#N)CCN(Cc2ccccc2)CC1
inactive: [1] -2.25% | [2] -7.95% | [3] -5.9% | [4] 6.75% | [5] -1.25% | [6] -5.7%

CCOC(=O)CCCC(=O)OCC
inactive: [1] 20.8% | [2] -8.1% | [3] 1.65% | [4] 7.7% | [5] 22.8% | [6] 19.6%

COC(=O)C(C)Oc1ccc(OC#N)cc1 (stereo not drawn)
inactive: [1] -21.3% | [2] -14.1% | [3] 8.9% | [4] -3% | [5] 6.25% | [6] 23.5%
